In PubChem BioAssay (NCI) one finds growth data, which are given here for nine compounds.

SMILES strings stand for the structures. Compounds without any hit were thinned out: in the full panel of roughly 83,000, 20% have a hit.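 The test compound was applied at a single concentration to cells in 96-well plates for 48 hours, and percent growth was recorded.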 A number with no mark means an inactive call. The source made the active and inactive calls. How the source made its calls: active means growth percent below 10; inactive means the rest.

Among the test systems are NCI-H23 lung; NCI-H226 lung; NCI-H322M lung; HOP-62 NSCLC; NCI-H460 lung; NCI-H522 lung; 786-0 renal; COLO 205 colon; DU-145 prostate; K-562 leukemia; MALME-3M melanoma; MDA-MB-231 breast; RXF 393 renal; SF-268 CNS; SF-295 CNS; SF-539 CNS; UACC-257 melanoma; M14 melanoma; HCT-15 colon; A549/ATCC NSCLC.
Holding throughout (experiment): NCI-60 one-dose screen, 48 h (100 = growth as untreated, 0 = no growth, -100 = all killed)
Holding throughout (conditions): 10 µM unless noted

`O=C(/C=C/c1cc2ccccc2[nH]c1=O)c1ccc(O)cc1`: the growth was 56.9% with NCI-H23 lung; 98.7% in the assay with NCI-H226 lung; 51.8% in the assay on NCI-H322M lung; 42.5% in the assay with HOP-62 NSCLC; 1.97% (active) in the assay with NCI-H460 lung; -44.1% (active) in the assay with NCI-H522 lung. The growth was 62.6% with 786-0 renal; 105% in the assay with COLO 205 colon; -44.1% (active) with DU-145 prostate; 5.94% (active) with K-562 leukemia; 83.7% in the assay with MALME-3M melanoma; 59.5% in the assay on MDA-MB-231 breast. For the same compound, the growth in the assay on RXF 393 renal was 0.37% (active); with SF-268 CNS, 20.4%; in the assay on SF-295 CNS, 54%; in the assay with SF-539 CNS, 23.3%; in the assay with UACC-257 melanoma it was 92.6%; in the assay on M14 melanoma, 76%. The growth with HCT-15 colon was 35.2%.

On to `CCC(C)CC(CC)NCCN1CCN(C(CC)CC(C)CC)C1=S` (centres undefined), for which the growth in the assay with NCI-H23 lung was 42.5%; in the assay with NCI-H226 lung, 47%; with NCI-H322M lung, 78.8%; in the assay on HOP-62 NSCLC, 29.1%; with NCI-H460 lung it was 9.44% (active); with NCI-H522 lung it was -12% (active). Besides, the growth in the assay with A549/ATCC NSCLC was 50.2%; with 786-0 renal, 56.5%; with DU-145 prostate, 29.5%; in the assay on MALME-3M melanoma, -33.8% (active); in the assay with MDA-MB-231 breast, -12.4% (active); in the assay with SF-268 CNS, 61.8%. Moreover, the growth with SF-295 CNS is 56.1%; in the assay on SF-539 CNS, 69.2%; in the assay on UACC-257 melanoma, 39.5%; in the assay on M14 melanoma, -47.3% (active); with HCT-15 colon, 22.5%.

For `O=C(NN(C(=O)c1ccccc1)c1cccs1)c1ccccc1`, the growth with NCI-H23 lung was 103%; with NCI-H226 lung it was 99.8%; in the assay on NCI-H322M lung, 94%; with HOP-62 NSCLC, 97%; in the assay on NCI-H460 lung, 116%; in the assay on NCI-H522 lung it was 91.3%. The growth with 786-0 renal is 100%; with COLO 205 colon, 106%; in the assay with DU-145 prostate, 123%; in the assay with K-562 leukemia, 109%; in the assay with MALME-3M melanoma it was 97.3%; with MDA-MB-231 breast, 93.4%. Also, the growth is 115% in the assay with RXF 393 renal; 112% with SF-268 CNS; 116% with SF-295 CNS; 110% in the assay on SF-539 CNS; 139% in the assay on UACC-257 melanoma; 101% with M14 melanoma. The growth in the assay on HCT-15 colon was 101%.

As to `COc1ccc(-c2c3c(nn2-c2ccc(N)cc2)CCc2cnoc2-3)cc1OC`, the growth in the assay with NCI-H23 lung was 93.4%; in the assay with NCI-H226 lung, 95.8%; in the assay with NCI-H322M lung, 103%; in the assay on HOP-62 NSCLC, 104%; with NCI-H460 lung, 101%; in the assay with NCI-H522 lung, 70.4%. The growth in the assay on A549/ATCC NSCLC was 85.2%; in the assay with 786-0 renal, 84.9%; in the assay on MALME-3M melanoma, 106%; in the assay on MDA-MB-231 breast it was 88.5%; in the assay with RXF 393 renal, 93%; in the assay on SF-268 CNS, 90.8%. The growth was 85.4% in the assay on SF-295 CNS; 94.5% in the assay with SF-539 CNS; 112% with UACC-257 melanoma; 97.8% with M14 melanoma; 85.6% with HCT-15 colon.

For the compound `O=C1Cc2cc(CCn3cncn3)c(Cl)cc2N1`, the growth in the assay on NCI-H23 lung is 24.1%; in the assay with NCI-H226 lung, 74.8%; in the assay on NCI-H322M lung, 92.7%; in the assay with HOP-62 NSCLC it was 69.6%; in the assay with NCI-H460 lung it was 83.9%; with NCI-H522 lung it was 32.8%. The growth with A549/ATCC NSCLC is 59.8%; in the assay with 786-0 renal it was 94.7%; in the assay with DU-145 prostate, 96.5%; in the assay on MALME-3M melanoma, 93.8%; in the assay on MDA-MB-231 breast, 56%; in the assay on RXF 393 renal it was 62%. The growth in the assay on SF-268 CNS is 110%; with SF-295 CNS, 69.3%; with UACC-257 melanoma, 51.7%; with M14 melanoma it was 24%; with HCT-15 colon, 54.6%.

Take `COc1ccc2c(c1)C(=O)/C(=C/c1cccc(OCC(=O)c3ccccc3)c1)CC2`: the growth with NCI-H23 lung is 87.4%; with NCI-H226 lung, 75.9%; in the assay with NCI-H322M lung, 108%; with HOP-62 NSCLC, 101%; in the assay with NCI-H460 lung, 113%; in the assay on NCI-H522 lung, 64.7%. The growth in the assay with 786-0 renal is 87.6%; with COLO 205 colon it was 136%; in the assay on K-562 leukemia, 33.4%; in the assay with MALME-3M melanoma, 97.6%; with MDA-MB-231 breast it was 83.6%; with SF-268 CNS, 91.8%. The growth in the assay on SF-295 CNS is 104%; in the assay on SF-539 CNS it was 93.5%; with UACC-257 melanoma it was 91.7%; with M14 melanoma, 92.2%; in the assay on HCT-15 colon, 89.7%.

Consider `Nc1cc(Cl)c(S(N)(=O)=O)cc1S(N)(=O)=O`, for which the growth was 87.1% in the assay with NCI-H23 lung; 92.8% in the assay with NCI-H226 lung; 87.9% with NCI-H322M lung; 111% in the assay on HOP-62 NSCLC; 106% with NCI-H460 lung; 68.8% in the assay on NCI-H522 lung. Also, the growth in the assay on 786-0 renal is 100%; with COLO 205 colon it was 109%; in the assay on DU-145 prostate, 121%; in the assay with K-562 leukemia, 104%; in the assay on MALME-3M melanoma, 84.5%; in the assay on MDA-MB-231 breast, 113%. Moreover, the growth was 113% in the assay on SF-268 CNS; 111% with SF-295 CNS; 88.1% in the assay with SF-539 CNS; 108% with M14 melanoma; 97.9% in the assay with HCT-15 colon.

As for `c1ccc(-n2nnnc2-c2cccc3ccccc23)cc1`, the growth was 52.1% with NCI-H23 lung; 79.3% in the assay on NCI-H226 lung; 30.2% in the assay with NCI-H322M lung; 25.9% with HOP-62 NSCLC; 9.98% (active) in the assay with NCI-H460 lung; 34.5% in the assay on A549/ATCC NSCLC. Moreover, the growth is 24.7% in the assay on 786-0 renal; -17.8% (active) with COLO 205 colon; 7.52% (active) in the assay with DU-145 prostate; 13% in the assay on K-562 leukemia; 34.8% with MALME-3M melanoma; 25.4% in the assay on MDA-MB-231 breast. Also, the growth with RXF 393 renal was -5.16% (active); with SF-268 CNS, 43.4%; in the assay on SF-295 CNS it was 1.28% (active); in the assay on SF-539 CNS, -18.8% (active); with UACC-257 melanoma, 57.5%; with M14 melanoma it was 8.41% (active). Moreover, in the assay with HCT-15 colon, the growth was 18.7%.

For the compound `CN1CCCC1c1cccnc1` (centres undefined), the growth is 2.54% (active) in the assay on NCI-H23 lung; 96.4% with NCI-H226 lung; 105% in the assay with NCI-H322M lung; 113% in the assay with HOP-62 NSCLC; 98.6% in the assay with NCI-H460 lung; 17.3% with NCI-H522 lung. Further, the growth in the assay on 786-0 renal is 108%; in the assay on COLO 205 colon, 105%; in the assay on DU-145 prostate it was 110%; in the assay with K-562 leukemia, 106%; with MALME-3M melanoma, 128%; in the assay with MDA-MB-231 breast, 97.3%. For the same compound, the growth in the assay on SF-268 CNS was 111%; with SF-295 CNS, 124%; in the assay with SF-539 CNS, 85.2%; in the assay with M14 melanoma, 119%; with HCT-15 colon, 100%.
